# Source: PubChem BioAssay (National Center for Advancing Translational Sciences (NCATS))
# This is a sample that favours compounds with a hit; in the whole collection about 7.5% have one here.
# Giardia FBPA inh: Giardia lamblia aldolase inhibition; 0.71% of 290,000 active; purified Giardia FBPA; Potency, µM (top dose mostly 59.6 µM), inactives show top-dose activity, negative = inhibition, actives largely listed as inhibitors; further: potency means the concentration at half of the fitted maximal effect; nearly all actives have a fitted effect of over 55% in size
# Target sequence (A8B2U2 whole entry, looked up): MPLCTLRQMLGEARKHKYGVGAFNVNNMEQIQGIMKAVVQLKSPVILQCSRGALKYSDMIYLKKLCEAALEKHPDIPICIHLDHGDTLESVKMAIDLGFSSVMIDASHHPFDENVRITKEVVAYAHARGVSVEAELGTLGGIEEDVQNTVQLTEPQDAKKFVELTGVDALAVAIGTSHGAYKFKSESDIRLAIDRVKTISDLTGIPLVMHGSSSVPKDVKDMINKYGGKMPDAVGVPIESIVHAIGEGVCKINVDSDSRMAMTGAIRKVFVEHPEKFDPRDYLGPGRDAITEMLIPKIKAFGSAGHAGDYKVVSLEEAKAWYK
#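 Giardia FBPA (40 nM reagent) was preincubated 10 min at RT with compound (up to 57.5 uM final), then substrate plus GAPDH/TPI/NAD/arsenate coupling system with diaphorase/resazurin was added; resorufin fluorescence (525/598 nm) was read after 20 min.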
# VACV mCherry inh: vaccinia inhibition (mCherry reporter); 0.63% of 310,000 active; Vaccinia virus mCherry reporter infection, fluorescence; Potency, µM (doses to about 36.5 µM), without a hit: at the highest dose activity change, negative = inhibition, actives largely listed as inhibitors; AID 720579; calls by dose curve; tested in A549 cells; further: potency means the concentration at half of the fitted maximal effect; nearly all actives have a fitted effect of over 35% in size
# HCMV inh: human cytomegalovirus inhibition. HFF cells, HCMV-luciferase reporter, 72 h; active compounds read low. activity change, negative = inhibition, % at 57.5 µM. 4.5% of 410,000 active. AID 1259415; in the data active means activity change below about -60%; inconclusive means no clear call, values can overlap the other calls; inactive means above about -39%
#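 Cell-based, HFFs, 1000 cells/well, 16 h 37C; cpds in DMSO + HCMV-luc, MOI 1 PFU/cell; 72 h 37C; OneGlo luminescence after 5 min RT; norm. to buffer vs Salinomycin 10uM.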
# FMDV antiviral: blocks foot and mouth disease virus; Potency, µM (highest dose often 57.9 µM), without a hit: at the highest dose activity change, negative = inhibition, usual class: inhibitors; FMDV antiviral cell-based qHTS; 1.2% of 410,000 active; calls by dose curve; tested in HEK293T cells; further: read-out not given here; potency means the concentration at half of the fitted maximal effect; nearly all actives have a fitted effect of over 45% in size
# HCV inhibitor: HCV inhibition. Potency, µM (highest dose often 41.8 µM), without a hit: at the highest dose activity change, negative = inhibition, actives largely listed as inhibitors. 3.4% of 340,000 active. Huh7.5.1 HCVcc-Cre infection, luciferase reporter, 44 h; further: potency means the concentration at half of the fitted maximal effect
#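 Cells (1,000/well) were plated 4 h before compound, then infected with HCVcc-Cre virus (~0.5 moi). After 44 h further culture, infection was read as luciferase luminescence following a 15 min substrate incubation at room temperature.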
# Vaccinia Venus: inhibitors of vaccinia virus (Venus reporter); Potency, µM (top dose mostly 36.5 µM), for inactives: at the top dose activity change, negative = inhibition, hits mostly inhibitors; Vaccinia virus Venus reporter expression, fluorescence; AID 720580; 0.46% of 330,000 active; calls by dose curve; tested in A549 cells; further: potency means the concentration at half of the fitted maximal effect; nearly all actives have a fitted effect of over 30% in size
# * = called active by the depositor; i = inactive; u = inconclusive; x = no result shown. Unless noted, the call rests on the fitted dose curve; in most records, active means well fitted curve in the direction sought with a large enough effect; inconclusive means small, poorly fitted or top-dose-only effect, or another doubt; inactive means no such curve, though single readings can be large; an effect the other way counts as inactive or inconclusive. On the % scale 0 is the no-effect control and ±100 the full control effect.
SMILES,Giardia FBPA inh,VACV mCherry inh,HCMV inh,FMDV antiviral,HCV inhibitor,Vaccinia Venus
Cc1cccc(CN2C(=O)NC(c3ccccc3)(c3ccccc3)C2=O)c1,-3%,u,-69*,-25%,-13%,-23%
CCN(C(=O)c1nn(-c2ccc(OC)c(Cl)c2)c(=O)c2c1c1ccccc1n2C)c1cccc(C(F)(F)F)c1,x,1%,-2,0%,x,5%
COc1cc(/C=C/[N+](=O)[O-])ccc1OCc1cccc(C(=O)O)c1,10%,i,x,10µM*,-4%,-6%
CCc1cccc(C)c1NC(=O)CSc1nnc(C)o1,x,-5%,8,-4%,9%,-11%
CCN(CC)S(=O)(=O)c1cc(NC(=O)c2ccc(Br)s2)ccc1C,-10%,i,-83*,u,10µM*,-15%
O=C(O)c1cccc(N2C(=O)c3cc([N+](=O)[O-])cc4cc([N+](=O)[O-])cc(c34)C2=O)c1,u,x,-18,35µM*,u,x
COc1cccc(NC(=O)CCc2nnc3n(Cc4ccccc4Cl)c(=O)c4ccccc4n23)c1,x,-25%,1,-17%,x,-26%
Clc1ccc2c(N/N=C/c3ccc(Br)cc3)ccnc2c1,-6%,u,-73*,-33%,11µM*,u
Cc1cc(C(=O)C(=O)O)c(C)n1-c1ccc(Cl)cc1,u,i,-32,0%,8%,-22%
Cc1[nH]c2ccccc2c1/C=C/c1cc[n+](C)cc1,-1%,-22%,-69*,-20%,u,27%
CCOC(=O)[C@@H]1[C@H]2COc3ccc(Br)cc3[C@H]2N2C(=O)N(c3ccc(C(F)(F)F)cc3)C(=O)[C@]12C,x,i,-76*,-16%,-26%,-14%
COc1ccc(C(=O)Oc2cccc(Nc3ncnc4ccccc34)c2)cc1OC,-7%,u,-18,20µM*,u,-24%
C[C@]1(C(=O)NCC2CC2)C=C[C@@H](Cc2ccccc2)N1C(=O)c1ccccc1,3%,x,x,x,x,x
Cn1c2c(c3cnc4cc(Cl)ccc4c31)CN(Cc1ccc(Cl)cc1)CC2,x,29%,x,x,x,-4%
Cc1csc(SCC(=O)Nc2cccc(C)c2C)n1,x,i,-64*,2%,-1%,-11%
Cc1ccc(-c2csc(NC(=O)CSc3nc4ccccc4c(=O)n3CCCN(C)C)n2)cc1,-8%,-9%,24,2%,1.4µM*,-5%
CNc1c(Br)cc(C=O)cc1Br,x,-14%,x,x,x,-9%
CCOC(=O)C1CCN(C(=O)C(C)N(c2ccc(Oc3ccccc3)cc2)S(C)(=O)=O)CC1 (stereo not given),-2%,i,5,u,10µM*,-11%
CN(CC(=O)NCC1CCCCC1)CC(=O)Nc1ccccc1Br,x,i,26,-15%,16%,-7%
CCCn1c(C)cc(C(=O)COC(=O)c2cc(S(=O)(=O)NCC(C)C)c(Cl)cc2Cl)c1C,-4%,x,-7,26%,10µM*,7%
CC(C)N1C(=O)/C(=C/C=C/c2ccco2)C(=O)N(Cc2ccco2)C1=O,0%,21%,-38,18µM*,u,78%
O=C(COC(=O)c1cc(-c2ccccc2)nc2ccccc12)Nc1ccc2c(c1)OCO2,-1%,x,-6,-24%,-6%,x
O=C(CN1CCCCC1)NCC1(c2ccccc2)CCCC1,-2%,-23%,u,-11%,8%,5%
Cc1ccc(S(=O)(=O)N2CCCCC2)cc1NC(=O)c1ccc2c(=O)n3c(nc2c1)CCCCC3,-1%,x,-38,x,11µM*,x
Fc1ccccc1-c1nc(NCCCN2CCOCC2)c2ccccc2n1,0%,i,-22,-14%,10%,-9%
COC(=O)C1=C[C@@H](C(=O)OC)[C@@H]2C3=C(C(=O)[C@]2(C)NC(=O)c2ccccc2)[C@H](C)[C@@H]2C(=O)NC(=O)[C@@H]2[C@@H]3C1,1%,x,x,x,x,x
